From PubChem BioAssay AID624330 (Southern Research Specialized Biocontainment Screening …, 2012)
Several values for one entry are separate records, joined by “and”; a condition that tells them apart may be missing. Equal entries are not always repeated. The campaign covered roughly 340,000 compounds. About 2,100 (0.62%) were called active.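 How the source made its calls: active means first-screen hits whose inhibition reached a set limit at any dose in the follow-up dose series; inconclusive means inhibition above the set first-screen limit but never retested; inactive means the rest.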 Only a sample is shown. Measured potencies and affinities stand elsewhere.

The molecules below were run against Rac GTPase-activating protein 1 (Homo sapiens) (UniProt Q9H0H5) (assay: blockers of MgcRacGAP-driven Rac1 GTP hydrolysis – biochemical, ADP Hunter fluorescence, primary and confirmatory, confirmation (AID 624330;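 further: fluorescence reports GDP produced by GAP-driven GTP hydrolysis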)). Conditions: MgcRacGAP-stimulated Rac1 GTP hydrolysis, at 30 µM, hits give high values, GST-tagged Rac1 F28L mutant substrate.
Chain of Rac GTPase-activating protein 1 (Homo sapiens) (Q9H0H5 whole entry, looked up): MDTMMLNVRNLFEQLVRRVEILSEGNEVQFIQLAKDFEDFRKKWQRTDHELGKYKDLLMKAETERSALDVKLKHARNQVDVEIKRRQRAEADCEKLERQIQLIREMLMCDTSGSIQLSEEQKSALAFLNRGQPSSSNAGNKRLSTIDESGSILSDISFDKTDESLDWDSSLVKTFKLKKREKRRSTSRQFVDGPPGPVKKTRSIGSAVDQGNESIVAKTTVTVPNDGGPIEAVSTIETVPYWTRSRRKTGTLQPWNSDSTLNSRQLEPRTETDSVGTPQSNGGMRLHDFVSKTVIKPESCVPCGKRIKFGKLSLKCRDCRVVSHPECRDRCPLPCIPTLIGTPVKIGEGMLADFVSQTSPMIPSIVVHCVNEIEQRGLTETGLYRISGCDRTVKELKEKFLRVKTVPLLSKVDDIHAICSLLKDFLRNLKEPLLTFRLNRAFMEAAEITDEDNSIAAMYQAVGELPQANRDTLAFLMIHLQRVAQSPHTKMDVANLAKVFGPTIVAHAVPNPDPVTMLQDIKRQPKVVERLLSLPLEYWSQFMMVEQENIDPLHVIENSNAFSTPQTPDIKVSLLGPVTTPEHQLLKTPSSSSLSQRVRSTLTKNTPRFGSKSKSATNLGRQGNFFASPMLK

inhibition, inactive:
CC(=O)NC(C(=O)c1ccccc1)N1CCCCC1 (stereo not given) 13.8%
Cc1ccc(/C=C2/NC(=O)[C@H](C)NC2=O)cc1 6.59%
CCN1C(=NCCOC)N[C@@H](CCc2ccccc2)[C@H](C(=O)OC)[C@H]1C 12.5%
C=C(C)CSc1nc2sc3c(c2c(=O)n1-c1ccccc1)CCN(C)C3 11.6%
O=C(NC1CCCCC1)N1CCN(c2ccc(Cl)cc2)CC1 6.94%
COc1cccc(N2CCN(C(=O)NC3CCCCC3)CC2)c1 2.77%
O=C(c1ccccc1Cc1ccccc1)N1CCN(S(=O)(=O)c2ccccc2Br)CC1 3.3%
COc1ccc(S(=O)(=O)N2CCN(C(=O)CCSc3ccccc3)CC2)cc1 7.76%
O=C(CNC(=O)c1ccccc1Br)N/N=C/c1ccco1 5.21%
O=C(c1ccc(S(=O)(=O)NCC2CCCO2)cc1)N1CCN(c2ccccc2F)CC1 (stereo not given) 5.89%
COc1ccc(N2CCN(C(=O)c3ccc(CS(=O)Cc4ccc(Cl)cc4)o3)CC2)cc1 (stereo not given) 14%
COc1ccc(S(=O)(=O)Cc2ccc(C(=O)N3CCN(c4ccc(Cl)cc4)CC3)o2)cc1 4.84%
C=CCN(Cc1ccc(Cl)s1)C(=O)c1cc(S(=O)(=O)N2CCOCC2)ccc1F 1.3%
COc1ccc(NC(=O)/C(=C\c2cc(OC)c(OC)cc2[N+](=O)[O-])NC(=O)c2ccccc2)cc1 9.89%
COc1cc(/C=C(/NC(=O)c2ccccc2)C(=O)Nc2ccccc2)c([N+](=O)[O-])cc1OC 4.35%
C=CCn1c(CNc2ccccc2)nnc1SCC(=O)N/N=C/c1ccccc1O 3.95%
C=CCn1c(CNc2ccc(C)cc2)nnc1SCC(=O)N/N=C/c1ccc(O)cc1 30.4%
C=CCn1c(COc2ccccc2)nnc1SCC(=O)N/N=C/c1cc(Cl)ccc1O 11%
C=CCn1c(COc2ccccc2)nnc1SCC(=O)N/N=C/c1ccc(C)cc1 1.44%
COc1c(N)c2c(c([N+](=O)[O-])c1OC)C(=O)OC2 -0.66%
C/C(=N\OCC(=O)Nn1c(=O)[nH]c2ccccc2c1=O)c1ccccc1 10.5%
Cc1cc(C)nc(NN=C(c2ccccc2)c2ccccc2)n1 7.14%
CC1=C(C(=O)Nc2ccccc2C(=O)NCCCOC(C)C)SCCO1 -0.28%
O=C(Nc1ccc(Br)cc1)c1cccc(N2C(=O)C3C4C=CC(C4)C3C2=O)c1 (stereo not given) 7.3%
O=C(Nc1ccccc1)c1cccc(N2C(=O)C3C4C=CC(C4)C3C2=O)c1 (stereo not given) 8.69%
CN1CCOCCOCCN(C)C1=O 8.52%
O=C(Cc1cccc2ccccc12)NC(=S)Nc1cccc(C(=O)O)c1 5.5%
O=C(N/N=C/c1ccncc1)NC12CC3CC(CC(C3)C1)C2 10.9%
COc1ccc(C=NNC(=O)NN=Cc2ccc(OC)c(OC)c2)cc1OC 3.42%
COc1cc(/C=N/NC(=O)NC23CC4CC(CC(C4)C2)C3)ccc1OCC(N)=O 7.72%
COc1ccc(C=NNC(=S)NC23CC4CC(CC(C4)C2)C3)cc1OC 7.09%
O=C(N/N=C/c1ccc(O)cc1O)NC12CC3CC(CC(C3)C1)C2 15%
COc1ccc(/C=N/N=C2\CC3CCC2(C)C3(C)C)cc1O (stereo not given) 5.9%
COc1ccc(/C=C2/S/C(=N/N=C3\CC4CCC3(C)C4(C)C)NC2=O)cc1 (stereo not given) 7.33%
COc1ccc(/C=N/NC(=O)C2C3CCCCC32)cc1OC (stereo not given) 10.4%
COc1ccc(C(=O)NCC(=O)N/N=C(\C)c2ccco2)cc1OC -0.25%
CCOC(=O)CNc1nc(Cl)nc(Nc2ccc(Cl)cc2)n1 -8.39%
CCCCn1nnc(N(C(=O)c2cccs2)C(=O)c2cccs2)n1 -4.48%
CC(C)CC(=O)NC(=S)Nc1ccc(N2CCOCC2)c(Cl)c1 2.66%
S=C(c1ccc(-c2ccc(Cl)cc2Cl)o1)N1CCCCC1 10.8%
O=C(COc1ccc(Cl)cc1)NNC(=O)c1ccncc1 8.55%
Cc1ccc(NC(=O)c2sccc2C)cc1S(=O)(=O)N(C)C 11.1%
COc1ccc2c(c1)C1NC(=S)N[C@@](C)(O2)C1C(=O)Nc1ccccc1 (stereo not given in full) 9.66%
COc1nn(CC(=O)N2N=C(C(F)F)CC2(O)C(F)F)cc1[N+](=O)[O-] (stereo not given) 5.35%
CC(C)CN1CCC(=O)N([C@H](CN=[N+]=[N-])Cc2ccccc2)CC1 7.37%
O=C(NN=Cc1cc([N+](=O)[O-])ccc1O)c1cccc2ccccc12 4.07%
COc1ccc(/C=N/NC(=O)NC23CC4CC(CC(C4)C2)C3)c(OC)c1 0.89%
O=C(N/N=C/c1ccccc1O)NC12CC3CC(CC(C3)C1)C2 7.17%
COc1ccccc1N1CCN(C2CCCN(C(=O)c3ccsc3)C2)CC1 (stereo not given) 9.49%
Cc1nnc(SCC(=O)NNC(=O)COc2ccc(Cl)cc2)s1 3.46%
CCN(CC)c1ccc(C(=O)NN)cc1 10%
CCN(CC)c1ccc(C(=S)NCc2ccccc2)cc1 9.69%
CCN(CC)c1ccc(C(=O)NNC(=O)CCNC(=O)c2ccccc2)cc1 7.48%
CCN(CC)c1ccc(C(=C2C=CC(=[N+](CC)CC)C=C2)c2ccc(S(=O)(=O)O)cc2S(=O)(=O)[O-])cc1 25.4%
CC(C)(/C=N/NC(=O)CSCc1ccccc1Cl)CCC#N 4.57%
Cc1nc(NC(=O)C2CC2)sc1C(=O)Nc1ccccc1 12.6%
CCc1ccc(NS(=O)(=O)c2ccc3[nH]c(=O)[nH]c3c2)cc1 -4.35%
Cn1c(SCC(=O)NC2CCS(=O)(=O)C2)nnc1-c1ccco1 (stereo not given) -3.56%
O=C(CCNC(=O)c1ccccc1)NC1CCCc2ccccc21 (stereo not given) 6.57%
Cc1ccc(S(=O)(=O)NCCc2ccncc2)cc1[N+](=O)[O-] 2.26%
CCN(CC)S(=O)(=O)c1cccc(-c2n[nH]c(=S)n2/N=C/c2ccc(OC)cc2)c1 8.14%
CCN(CC)S(=O)(=O)c1cccc(-c2n[nH]c(=S)n2/N=C/c2ccc(Br)cc2)c1 12.8%
CC(=O)Nc1ccc(Oc2ccc(-c3noc(C)n3)cc2)cc1 10.9%
CC(NC(=O)Cc1cccc(C(F)(F)F)c1)c1ccc(F)cc1 (stereo not given) 0.98%
CCOC(=O)c1sc(NC(C)=O)nc1C 6.36%
CCOC(=O)c1c(C)nsc1NC(=O)C1CCCCC1 -1.81%
CCOC(=O)c1sc(NC(=O)CC)nc1C 7.69%
CCOC(=O)c1c(C)nsc1NCc1ccccc1 10.9%
O=C(NCCO)c1ccc(-c2nnc(N3CCOCC3)c3ccccc23)cc1 1.36%
O=C1CCc2cc(S(=O)(=O)Nc3ccc(F)cc3)cc3c2N1CC3 6.87%
N=C(N)c1ccc(O)cc1 3.97%
N=C(N)c1ccccc1 2.01% and 4.94%
O=[N+]([O-])c1ccc(C=CC=Cc2ccccc2)cc1 5.54%
O=[N+]([O-])/C=C\c1ccc(N2CCOCC2)cc1 24%
O=[N+]([O-])/C=C/c1cn(Cc2ccccc2)c2ccccc12 4.89%
Cc1cccc(Cn2cc(/C=C/[N+](=O)[O-])c3ccccc32)c1 3.28%
CS(=O)(=O)N(CC(=O)NCCSCc1ccco1)c1ccc(Cl)cc1 5.58%
Cc1ccc(N(CC2CO2)S(=O)(=O)c2ccc([N+](=O)[O-])cc2)cc1 (stereo not given) 4.81%
COC(=O)c1ccc(NC(=O)C2CCN(C(=O)Nc3ccccc3)CC2)cc1 5.55%
O=[N+]([O-])c1cc(C(F)(F)F)ccc1N1CCN(CCO)CC1 4.15%
O=[N+]([O-])c1ccc(N2CCCC2)c([N+](=O)[O-])c1 6.43%
Cc1nn(CC(=O)Nc2ccc3c(c2)OCCO3)c(C)c1[N+](=O)[O-] 0.26%
CCOC(=O)/C=C/c1cnn(-c2ccccc2)c1 6.95%
O=C(O)/C=C/c1cnn(-c2ccccc2)c1 2.55%
CCN=C1S/C(=C\c2cc(Cl)c(OC)c(OC)c2)C(=O)N1CC 4.7%
O=C(NNS(=O)(=O)c1ccc(F)cc1)c1ccc(O)cc1 6.98%
CCOC(=O)Cn1nnnc1CN1CCN(c2ccc(OC)cc2)CC1 14.7%
COc1ccc(Cn2nnnc2CN2CCOCC2)cc1 7.47%
C=CCN(c1ccccc1)S(=O)(=O)c1cccc(C(=O)Nc2ncccc2O)c1 -0.92%
Cc1ccc(N(C(=O)Cn2nnc(-c3ccccc3F)n2)C(C(=O)NC2CCCC2)c2ccncc2)cc1 (stereo not given) 6.05%
COc1ccc(OC)c(-c2csc(NC(=O)COC(=O)c3ccc(NC(=O)CC#N)cc3)n2)c1 5.16%
Cc1cc(C(=O)NC(C)C2CCCO2)cs1 (stereo not given) -7.59%
CCCn1c(=O)c2ccccc2n2c(SCC(N)=O)nnc12 18.7%
CCCn1c(=O)c2ccccc2n2c(SCCOc3ccccc3)nnc12 4.68%
Cc1ccc(NC(=O)CN(C)S(=O)(=O)c2ccc3c(c2)n(C)c(=O)c(=O)n3C)cc1 7.39%
